This is an account of results in PubChem BioAssay (NCI).

Compounds without any hit were thinned out: in the full panel of roughly 83,000, 20% have a hit.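 Compound tested at a single concentration for 48 hours in 96-well plates; a percent growth value below 10 was scored as active.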 Calls of active or inactive are those of the source.

For this experiment, the system named is EKVX NSCLC. Description: NCI-60 one-dose screen, 48 h (100 = growth as untreated, 0 = no growth, -100 = all killed). The note with it: 10 µM unless noted. The procedure: Growth inhibition of the EKVX human Non-Small Cell Lung tumor cell line is measured as a screen for anti-cancer activity. Cells are grown in 96 well plates and exposed to the test compound for 48 hours. Compounds are tested at a single concentration, which is 10^-5 M for most compounds. The reported endpoint is percent growth (GI% or GIPRCNT), where numbers from 0 - 100% represent growth inhibition, and numbers from -100% - 0 represent cell death. For example, a value of 40 represents 60% growth inhibition. A value of 0 means no net growth occurred over the course of the experiment. A value of -40 indicates 40% of cells at the beginning of the experiment died by the end of the experiment. A value of -100 means all cells are dead at the end of the experiment.
NCI-60 Human Tumor Cell Lines Screen was performed using the standard one-dose NCI protocol, which is described in more detail at https://dtp.cancer.gov/discovery_development/nci-60/default.htm.
Compounds with GIPRCNT values below 10 were considered active. Activity score was based on GIPRCNT using the following formula: […]
Score is 0 for GIPRCNT values of 100 or above, 50 for GIPRCNT values of 0, and 100 for GIPRCNT values of -100.
As to `COC(=O)c1c2c(c(C)[n+]([O-])c1C)C(=O)C(NCc1ccccc1)=CC2=O`, the growth was 34% (inactive).

Take `OC1CSSC1Cn1cnc2c(Nc3ccc(OCc4cccc(F)c4)c(Cl)c3)ncnc21` (stereo not given): the growth is -71.9% (active).

As to `Cc1ccc(C)c2c1sc1nc(N3CCOCC3)c(C#N)c(=O)n12`, the growth is 80.2% (inactive).

As to `O=C(O)c1cn(C2CC2)c2cc(N3CCN(C(=O)N4CCOCC4)CC3)c(F)cc2c1=O`, the growth was 101% (inactive).

`CCOC(=O)c1cnn(CC(C)O)c1NC(=O)NCc1cccc(F)c1` (stereo not given): the growth was 99.9% (inactive).

For the compound `C=C(C)[C@@H]1CC[C@]2(C(=O)N3CCN(C)CC3)CC[C@]3(C)[C@H](CC[C@@H]4[C@@](C)(CCC(=O)O)[C@H](C(=C)C)CC[C@]43C)[C@@H]12`, the growth is 86% (inactive).

Turning to `CN(C)CCCNC(=O)c1cncnc1Nc1ccc2c(ccn2Cc2cccc(F)c2)c1`, the growth was 96.6% (inactive).

With `O=C(/C=C/c1ccccc1)c1cccc2ccccc12`, the growth was 65.1% (inactive).

For `O=C(C1=Cc2cc3ccccc3n2Cc2cnnn21)c1ccc(F)cc1`, the growth is 96.2% (inactive).

For `Cc1cccc(NC(=O)N/C(N)=N/c2nc3ccccc3s2)c1`, the growth is 49.6% (inactive).

For `O=C(C[C@]1(O)C(=O)Nc2ccc(Br)cc21)c1ccco1`, the growth is 107% (inactive).

Consider `Cc1ccc(S(=O)(=O)OC[C@]23CCC(C)(C)C[C@H]2C2=CC[C@@H]4[C@@]5(C)CCCNC(C)(C)[C@@H]5CC[C@@]4(C)[C@]2(C)CC3)cc1`, for which the growth was 83% (inactive).

In the case of `CC(C)Cc1nc(Nc2ccccc2)[nH]c(=O)c1C#N`, the growth is 59.4% (inactive).

Turning to `CN(C)CCC(=O)C1CC1`, the growth is 111% (inactive).

With `COc1cc(/C=C2\C(=O)N(CCCOc3cc(O)c4c(=O)cc(-c5ccccc5)oc4c3)c3ccccc32)cc(OC)c1O`, the growth was 88.4% (inactive).

Take `COc1cc2c(cc1-c1c(C)noc1C)ncc1nc(CN3CCOCC3)n([C@H](C)COC(F)F)c12`: the growth is 49.6% (inactive).

As to `Cc1ccc(-c2csc(NC(=O)CSc3nc(N)cc(N)n3)n2)cc1`, the growth is 46.4% (inactive).

Take `NS(=O)(=O)c1ccc(C(=O)N=Nc2c(O)[nH]c3ccc(Cl)cc23)cc1`: the growth is 95.8% (inactive).

For the compound `O=C(CSc1nnnn1-c1ccccc1)Nc1ccc(Oc2ccccc2)cc1`, the growth was 100% (inactive).

For `CCNC(=O)N1CCc2c(Br)c3c(c(OC)c2C1Cc1ccc(OC)cc1)OCO3` (stereo not given), the growth is 54.4% (inactive).

For the compound `Nc1c(Br)cc2c(c1Br)Cc1cc([N+](=O)[O-])ccc1-2`, the growth is 55.3% (inactive).

As for `COc1ccc(C2CC(c3ccccc3)=NN2C(=O)c2cc(OC)c(OC)c(OC)c2)cc1O` (stereo not given), the growth is 46.7% (inactive).

`Clc1ccc(-c2cc(-c3ccccc3)nc(N3CCN(CCCNc4ccnc5cc(Cl)ccc45)CC3)n2)cc1`: the growth was 80.1% (inactive).

For `O=C(Oc1ccc2c(c1)sc1nc(-c3ccccc3)[nH]c(=O)c12)C(F)(F)F`, the growth was 58.8% (inactive).

On to `Cc1ccc(-c2nc(SCC(=O)N3CCN(c4cc5c(cc4F)c(=O)c(C(=O)O)cn5C4CC4)CC3)nc(Cl)c2C#N)cc1`, for which the growth is 96.1% (inactive).

As for `O=C1C=C(SCCO)C(=O)c2ccccc21`, the growth is 53.5% (inactive).

`COc1cc(/C=C/c2cn[nH]c2-c2ccc(C)cc2)cc(OC)c1OC`: the growth was 47.8% (inactive).

For `CN(C)c1ccc([C@@H](C(=O)Nc2cccc([N+](=O)[O-])c2)N(C(=O)c2cc3ccccc3[nH]2)c2cccc([N+](=O)[O-])c2)cc1`, the growth was 90.7% (inactive).

As for `COC(=O)c1sccc1-c1cc(O)c(C(=O)Nc2ccccc2)s1`, the growth is 71.9% (inactive).

Turning to `CN1CCOCCN(C)Cc2ccc3ccc(cc3c2)CN(C)CCOCCN(C)Cc2ccc3ccc(cc3c2)C1`, the growth is 106% (inactive).

Consider `C=CC(=O)Nc1cccc(Oc2nccc(Nc3nnc(-c4ccc(Br)cc4)s3)n2)c1`, for which the growth was 101% (inactive).

Consider `COC(=O)/C(CCC=C(C)C)=C1\[C@@H](OC(C)=O)C[C@@]2(C)[C@H]1C/C(=N/O)[C@H]1[C@@]3(C)CC/C(=N\O)[C@@H](C)[C@@H]3CC[C@@]12C`, for which the growth is 100% (inactive).

As for `COc1cc(C[C@H]2COc3cc(O)cc(O)c3C2=O)ccc1O`, the growth is 74.3% (inactive).

Regarding `FC(F)(F)c1[nH]ncc1-c1nc2ccc3[nH]ncc3c2c2c1CCCC2`, the growth was 3.77% (active).

For `CCCOC(=O)Nc1nc2ccc(SCC)cc2s1`, the growth is 94.3% (inactive).

Consider `O=C1/C(=C/c2ccccn2)SC(=S)N1N1CCOCC1`, for which the growth is 90.6% (inactive).

Consider `CCOC(=O)c1cnn(CC(C)O)c1NC(=O)NCc1ccccc1C(F)(F)F` (stereo not given), for which the growth is 98.1% (inactive).

Consider `c1ccc(Cn2cc3c(c2-c2ccccc2)CCc2cnoc2-3)cc1`, for which the growth is 80.1% (inactive).

Turning to `COc1ccc(-c2nc3ccc(C)cc3c3c2c(=O)n(C)c(=O)n3C)cc1OC`, the growth was 102% (inactive).

With `S=c1ccnc[nH]1`, the growth is 118% (inactive).
